Measured values reported in PubChem BioAssay (NCI).
Several values for one entry are separate records, joined by “and”; a condition that tells them apart may be missing. Equal entries are not always repeated. This is part of a sample that, as a whole, favours compounds with a hit. Of some 83,000 tested, about 20% had one in any assay.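 Plates (96-well) were seeded with cells, treated with compound at one concentration, and incubated for 48 hours before percent growth was determined.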 Activity calls are given as the source filed them.

system: HL-60(TB) leukemia; assay: NCI-60 one-dose screen, 48 h (100 = growth as untreated, 0 = no growth, -100 = all killed); settings: 10 µM
Procedure: Growth inhibition of the HL-60(TB) human tumor cell line is measured as a screen for anti-cancer activity. Cells are grown in 96 well plates and exposed to the test compound for 48 hours. Compounds are tested at a single concentration, which is 10^-5 M for most compounds. The reported endpoint is percent growth (GI% or GIPRCNT), where numbers from 0 - 100% represent growth inhibition, and numbers from -100% - 0 represent cell death. For example, a value of 40 represents 60% growth inhibition. A value of 0 means no net growth occurred over the course of the experiment. A value of -40 indicates 40% of cells at the beginning of the experiment died by the end of the experiment. A value of -100 means all cells are dead at the end of the experiment.
NCI-60 Human Tumor Cell Lines Screen was performed using the standard one-dose NCI protocol, which is described in more detail at https://dtp.cancer.gov/discovery_development/nci-60/default.htm.
Compounds with GIPRCNT values below 10 were considered active. Activity score was based on GIPRCNT using the following formula: […]
Score is 0 for GIPRCNT values of 100 or above, 50 for GIPRCNT values of 0, and 100 for GIPRCNT values of -100.

| Compound | growth |
| --- | --- |
| O=C(O)c1cc(Cc2ccc(O)c(C(=O)O)c2)ccc1O (tested in a mixture with another compound) | 21.3% (inactive) |
| NNc1ccccc1 | 5.84% (active) |
| O=c1[nH]c2ccccc2n1C1CCN(CCCC(c2ccc(F)cc2)c2ccc(F)cc2)CC1 | -41.7% (active) and -41.6% (active) |
| O=[N+]([O-])c1ccc(N(CCO)CCO)c2c1no[n+]2[O-] | -33.1% (active) |
| COc1cc([C@@H]2c3cc4c(c(O)c3C[C@H]3COC(=O)[C@@H]32)OCO4)cc(OC)c1OC | -33.5% (active) |
| [Cl][Hg][c]1ccc(Cl)s1 | -17.2% (active) |
| Cc1ccc(C(=O)C2C(c3ccccc3)N2C2CCCCC2)cc1 (stereo not given) | 98.3% (inactive) and 94.8% (inactive) |
| O=[P+](O)c1ccccc1 | 106% (inactive) |
| CCOP(=O)(OCC)/C(C#N)=C/c1ccc(Br)cc1 | 92.1% (inactive) |
| COc1ccc(/C=C\[N+](=O)[O-])cc1OC | 44.3% (inactive) and 2.41% (active) |
| COc1cc([N+](=O)[O-])c2ncccc2c1[N+](=O)[O-] | 65.5% (inactive) |
| COc1cc(/C=C\[N+](=O)[O-])ccc1O | 9.29% (active) and 48.1% (inactive) |
| COc1ccc2c(ccc3oc([N+](=O)[O-])cc32)c1 | -31.4% (active) |
| COc1cc2c(c(OC)c1OC)-c1ccc(O)c(=O)cc1[C@@H](NC(C)=O)CC2 | 36% (inactive) |
| COC12c3c(C)cc(O)c4c(=O)occ(c34)C(=O)C1C13COC(=O)c4c(O)cc(C)c(c41)C(=O)C2C3OC(C)=O (stereo not given) | 100% (inactive) |
| NC(=O)c1cc([N+](=O)[O-])c(Cl)c([N+](=O)[O-])c1Cl | -26.9% (active) |
| CN(C)CC1(N)C(=O)NC(=O)NC1=O | 97.5% (inactive) |
| O=C(CCl)Nc1ccc(Cl)cc1 | 66.3% (inactive) |
| NC(=O)c1cc([N+](=O)[O-])c(Cl)c([N+](=O)[O-])c1 | 20.1% (inactive) |
| CC/C(=C/c1ccc(OC)cc1)[N+](=O)[O-] | -1.61% (active) |

| Compound | growth |
| --- | --- |
| C=NCC#N | 99.1% (inactive) and 112% (inactive) |
| COc1cc2c(cc1OC)C13CCN4CC5=CCOC6CC(=O)N2C1C6C5CC43 (stereo not given) | 127% (inactive) and 80.1% (inactive) |
| CC(C)c1cc([N+](=O)[O-])cc([N+](=O)[O-])c1O | 62.2% (inactive) |
| O=[N+]([O-])c1ccc(Br)c([N+](=O)[O-])c1 | 43% (inactive) |
| CC(=O)Nc1c2sscc-2n(C)c1=O | -53% (active) |
| N#CCc1ccccc1 | 105% (inactive) |
| COC12C(COC(N)=O)C3=C(C(=O)C(C)=C(N)C3=O)N1CC1C2N1C (stereo not given) | -23.2% (active) |
| O=C1CCC(=O)N1SC(Cl)(Cl)Cl | 100% (inactive) |
| NC(Cc1ccccc1)c1ccccc1 (stereo not given) | 102% (inactive) and 107% (inactive) |
| S=C=NCCc1ccccc1 | 9.55% (active) |
| O=[N+]([O-])c1ccc(N2CCOCC2)c2c1no[n+]2[O-] | -16.7% (active) |
| Cc1cc(C(C)(C)c2ccc(O)c(C)c2)ccc1O | 71.4% (inactive) |
| Oc1c(I)cc(I)cc1I | 105% (inactive) |
| O=C1C(=O)c2ccccc2-c2ccccc21 | -42.4% (active) |
| COc1ccccc1/C=C/[N+](=O)[O-] | 6.74% (active) |
| CC(C)C1(NC(=O)C2CC3c4cccc5[nH]cc(c45)CC3N(C)C2)OC2(O)C3CCCN3C(=O)C(Cc3ccccc3)N2C1=O (stereo not given) | 73.9% (inactive) |
| CC(C)(C)OOC(=O)/C=C\C(=O)OOC(C)(C)C | 74.6% (inactive) |
| COc1cc(/C=C(/C)[N+](=O)[O-])ccc1O | -17.3% (active) and -34.3% (active) |
| CC[C@@]1(O)C[C@H](OC2CC(N(C)C)C(O)C(C)O2)c2c(cc3c(c2O)C(=O)c2c(O)ccc(O)c2C3=O)[C@H]1C(=O)OC (stereo not given in full) | -68.9% (active) |
| O=[N+]([O-])/C=C/c1ccc(Cl)cc1[N+](=O)[O-] | 33.9% (inactive) |
